# The list is not random: actives were taken first. Their share in the collection is about 8%.
# HT1080-NT tox: kills 2HG-producing HT-1080-NT fibrosarcoma cells; HT-1080-NT fibrosarcoma viability, CellTiter-Glo ATP luminescence, 48 h; Potency, µM (series often up to 46.1 µM), inactives show at the top dose activity, negative = less viability, most hits filed as cytotoxic; 360,000 compounds, 1.6% hits; AID 686970;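 note: NT is the 2HG producing partner of a matched IDH1 knockdown line; 0% = DMSO-treated cells and -100% = media-only wells without cells; nearly all actives have a fitted effect of over 55% in size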
#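 750 cells/well, RPMI + 5% FBS; 2 h settle, compound pin-transfer, 48 h at 37 degrees C. CellTiter-Glo 10 min RT, luminescence. Normalized to DMSO and media-only wells.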
# KB-V1 MDR tox: kills drug-selected multidrug resistant KB-V1 cells. Potency, µM (highest dose often 46.1 µM), usual class: cytotoxic. KB-V1 MDR cells viability, CellTiter-Glo, 72 h. 400,000 compounds, 3.4% hits; note: % is set by controls: 0 for no effect and ±100 for the full control effect; nearly all actives have a fitted effect of over 60% in size
#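 Drug-selected KB-V1 cells, grown in DMEM lacking phenol red with 10% FBS, receive compound titrations; after three days at 37 degrees C, surviving cell ATP is quantified by CellTiter-Glo luminescence and responses normalized and curve-fitted.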
# HT1080 IDH1KD tx: kills HT-1080 cells with IDH1 knockdown; HT-1080 IDH1 knockdown viability, ATP luminescence, 48 h; Potency, µM (top dose mostly 46.1 µM), for the others: top-dose activity, negative = toxicity, hits mostly cytotoxic; 360,000 compounds, 2% hits;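 note: 0% = DMSO wells and -100% = cell-free medium wells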
#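 Luminescent ATP read-out (CellTiter-Glo, 10 min at room temperature) after 48 h compound exposure at 37 °C gave viability of IDH1-knockdown HT-1080 cells. Activity was normalised to DMSO and cell-free wells, then fitted as concentration-response curves.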
# SW480 rerep: DNA re-replication induction in SW480 cells. SW480 DNA re-replication, Hoechst DNA content imaging, 48 h. Potency, µM (series often up to 46.1 µM), for the others: top-dose re-replication activation, actives largely listed as activators. 340,000 compounds, 1.8% hits; note: % of control where 0% means no effect; nearly all actives have a fitted effect of over 55% in size
#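 SW480 cells exposed to compounds for 48 hr at 37 C, 5% CO2, then Hoechst-stained 40 min. Nuclear DNA content imaged by fluorescence scanning (405 nm excitation, 500-530 nm emission); re-replication scored as increased high-intensity nuclei.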
# KB-3-1 cytotox: KB-3-1 parental cell cytotoxicity. AID 1347075. 400,000 compounds, 1.4% hits. Potency, µM (titrated, usually from 46.1 µM), actives largely listed as cytotoxic. KB-3-1 viability, CellTiter-Glo ATP luminescence, 72 h; note: % is set by controls: 0 for no effect and ±100 for the full control effect; nearly all actives have a fitted effect of over 60% in size
#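 Cells are dispensed, compounds pinned in, plates held at 37 °C for 72 h, then CellTiter-Glo is added and luminescence read after 10 minutes. Cell line: parental KB-3-1 in phenol-red-free DMEM, 10% FBS.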
# MCF10A rerep: induces DNA re-replication in MCF 10a normal breast cells; Potency, µM (series often up to 46.1 µM), without a hit: at the highest dose activity, positive = re-replication, usual class: activators; 350,000 compounds, 2.9% hits; MCF 10A DNA re-replication, Hoechst nuclear intensity, 48 h; AID 624296; note: % of control where 0% means no effect; nearly all actives have a fitted effect of over 50% in size
# Numbers without * were called inactive; i = inactive; ? = inconclusive; / = no result given; ! = a repeat was not active; [ ] = remark or other dose. Calls come from the whole dose curve; as a rule, active = well fitted curve in the direction sought with a large enough effect; inconclusive = small, poorly fitted or top-dose-only effect, or another doubt; inactive = no such curve, though single readings can be large; an effect the other way counts as inactive or inconclusive. Potency is the fitted concentration of half-maximal effect.
SMILES,HT1080-NT tox,KB-V1 MDR tox,HT1080 IDH1KD tx,SW480 rerep,KB-3-1 cytotox,MCF10A rerep
COc1ccc(-n2nc(C(=O)Nc3ccccc3OC)c3c4ccccc4n(C)c3c2=O)cc1Cl,/,i,/,/,i,/
Cc1ccc(C(=O)Nc2nnc(S(=O)(=O)N3CCCc4ccccc43)s2)cc1,/,i,/,/,i,/
CCOC(=O)/C(C#N)=C/c1cc2ccccc2nc1Cl,-7.7%,i,?,?,i,3.4%
CCn1cc(C(=O)NCc2ccco2)c(=O)c2cc(F)c(N3CCN(C(=O)c4ccco4)CC3)cc21,-11.8%,i,-17.0%,-2.1%,i,13µM*
COc1cc(-c2noc(C)c2C#CC2(O)CCCCC2)cc(OC)c1OC,-11.4%,14.6µM*!,-23.6%,-1.5%,?,-0.2%
O=C(Cc1ccccc1F)N1CCN(S(=O)(=O)c2ccc(Cl)cc2)CC1,-9.6%[9.24 µM],i,-5.0%,?,i,16.4µM*
CN(C)c1oc(/C=C/c2ccccc2)nc1C#N,-3.0%,?,-1.0%,14.6µM*,i,?
O=C(NCc1ccc(Cl)cc1)C(=O)NCC(c1ccco1)S(=O)(=O)c1cccs1 (stereo not given),/,i,/,/,i,/
O=S(=O)(c1ccc(Cl)cc1)N1c2ccccc2Oc2nc3ccccc3nc21,8.2%,?,5.5%,17.6%,?,14.6µM*
COc1ccc(C)cc1Nc1n[n+](-c2ccccc2)c(-c2ccc(SC)cc2)s1,?,?,18.4µM*,?,?,?
CCOc1ccc(NC(=O)c2ccc3c(=O)n4nc(Nc5ccccc5C)sc4nc3c2)cc1,/,i,/,/,i,/
CCOC(=O)N1CCN(C(=O)CCSc2ccc(Cl)cc2)CC1,6.9%,23.1µM*,8.6%,-0.6%,i,13.8%
COc1cc(N2C(=O)CSC23C(=O)N(Cc2cccc(F)c2)c2ccccc23)cc(OC)c1OC (stereo not given),/,i,/,/,i,/
Cc1cc(C)n(-c2nc3ccccc3c(=O)n2OCC(=O)N(C)C)n1,-3.6%,i,-4.8%,-1.1%,i,-3.0%
Cc1ccc(-c2[nH]c(-c3ccc(C(=O)O)cc3)nc2-c2ccccc2)cc1,-2.7%,i,4.9%,?,i,9.2µM*
CCN(CC(=O)Nc1ccccc1C(F)(F)F)C(=O)c1cc2c(s1)CCCCC2,-15.7%,i,-17.0%,-5.5%,i,?
O=C(N/N=C/c1ccccc1O)c1cc[n+]([O-])cc1,-18.2%,i,?,25.9µM*,i,?
CN1CCc2c(sc3c2C(=O)NC(c2ccc(C(C)(C)C)cc2)N3)C1 (stereo not given),/,i,/,/,i,/
CCOC(=O)N1CCN(c2nc(-c3ccccc3)c3cc(C)ccc3n2)CC1,3.6%,i,2.3%,?,i,4.11µM*
COC(=O)c1sc(NC(=O)c2oc3ccccc3c2C)nc1C,-1.1%,i,-2.3%,-0.7%,i,0.3%
COc1ccc(N2CCN(S(=O)(=O)c3ccc(F)c(C(=O)Nc4ccccc4Cl)c3)CC2)cc1,/,i,/,/,i,/
Cc1ccc(NC(=O)c2cccc(NC(=O)/C=C/c3ccco3)c2)cc1C,-4.3%,?,-22.9%,3.8%,?,?
COc1cc(OC)cc(-c2nnc(SCC(=O)N3CCC(C)CC3)o2)c1,/,i,/,/,i,/
CC(C)N1C(=O)c2ccccc2C1C(=O)NC1CCCCCC1 (stereo not given),0.4%[9.24 µM],i,1.8%,0.9%,i,-1.0%
Cc1ccc2cccc(NC(=S)NC(=O)c3ccccc3)c2n1,-18.4%,?,-4.0%,16.4µM*,i,?
SMILES,HT1080-NT tox,KB-V1 MDR tox,HT1080 IDH1KD tx,SW480 rerep,KB-3-1 cytotox,MCF10A rerep
CC12CCC(O)CC1=CCC1C2CCC2(C)c3[nH]ncc3CC12 (stereo not given),-24.7%,i,?,?,i,14.6µM*
Cc1ccc(C2Nc3ccc4ccccc4c3C3=C2C(=O)CC(C)(C)C3)o1 (stereo not given),-17.9%,10.3µM*,?,?,i,?
CC1=C(C(=O)Nc2cc(C(=O)NCc3ccccc3)ccc2C)SCCO1,?,20.6µM*,?,/,i,/
c1ccc(NNC2=NCCCCC2)cc1,?,i,4.11µM*,17.4%,?,8.4%
COc1ccc2cc(C(=O)C3CCCN(Cc4cnc(C)s4)C3)ccc2c1 (stereo not given),?,9.2µM*,-26.0%,?,?,7.4%
COc1ccc(CCCNC(=O)C2Cc3c(-c4cccc(NC(C)=O)c4)ccnc3O2)cc1 (stereo not given),?,?,?,/,6.51µM*,/
CN(C)c1ccc(/C=C/c2ncnc3ccccc23)cc1,/,i,/,/,i,/
COc1ccc(C2Nc3ccccc3-c3nnc(SC)nc3O2)cc1C (stereo not given),/,i,/,/,i,/
COCCCNC(=O)CCc1c(C)nc2cc(-c3ccc(Cl)cc3)nn2c1C,/,i,/,/,i,/
CC(C)N=c1c([N+](=O)[O-])nn(C)n1O,-1.4%,i,-2.6%,?,i,0.731µM*
O=C(CN(Cc1ccccc1)S(=O)(=O)c1ccccc1)N/N=C/c1ccc2c(c1)OCO2,?,i,?,2.5%,i,-3.7%
Cc1onc(-c2c(F)cccc2Cl)c1C(=O)NC1C(=O)N2C1SC(C)(C)C2C(=O)O (stereo not given),/,/,/,-5.2%,/,3.6%
CCc1nc(C)cc2c1sc1ccccc12,1.7%,i,-1.7%,?,i,?
COc1cc(NC(=O)CCn2c(-c3ccccc3)cc(C(C)=O)c2C)cc(OC)c1,/,i,/,/,i,/
Cc1nn(C)c2c1c(C(F)(F)F)cc(=O)n2CC(=O)NCCC(C)C,/,i,/,/,i,/
COc1ccc(-c2cc(C(F)(F)F)n3nc(C(=O)NCCCN4CCOCC4)cc3n2)cc1,-1.1%,i,3.5%,8.2µM*,i,?
COc1cc2ncc3c(-c4ccccc4)nn(-c4ccc(C)cc4)c3c2cc1OC,/,?,/,/,i,/
Cc1ccc(NC(=O)CN(C)C(=O)c2ccc3[nH]c4c(c3c2)CC(C)CC4)cc1 (stereo not given),-17.0%,14.6µM*,-17.2%,?,?,?
O=C(Nc1ccccc1)Nc1ccc(F)c([N+](=O)[O-])c1,-4.0%,?,3.5%,2.7%,?,14.6µM*
COc1cc(C(=O)N/N=C/C2CC=CCC2)cc(OC)c1OC (stereo not given),?,i,?,?,i,3.66µM*
